Assay [1] can be described thus: ATG_GLI_CIS: Attagene CIS-FACTORIAL HepG2 Assay for human Zinc Finger Protein GLI1 (AID 2282945). As to conditions: HepG2, Attagene cis-factorial reporter mRNA, GLI element; actives raise or lower the signal. In outline: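 HepG2 cells transiently transfected with cis-promoter multiplexed reporter units report endogenous transcription factor activity. After 24 h chemical exposure, reporter mRNA was quantified by RT-PCR, 6-FAM labelling, HpaI digestion and capillary electrophoresis, with bidirectional fitting against DMSO.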

Assay [2] in a line: ATG_GRE_CIS: Attagene CIS-FACTORIAL HepG2 Assay for human Glucocorticoid Response Elements (GRE) (AID 2282947). Conditions: HepG2 GRE cis-reporter, Attagene multiplex mRNA; actives raise or lower the signal. In a few lines: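 HepG2, transient cis-reporter transfection, 24 h. Reporter mRNA: RT-PCR then CE, fluorescence. Fit both directions vs DMSO.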
A short description of assay [3]: ATG_ISRE_CIS: Attagene CIS-FACTORIAL HepG2 Assay for human Interferon Regulatory Factor 1 (IRF1) binding to an Interferon-Stimulated Response Element (ISRE) (AID 2282948). Conditions: HepG2 ISRE cis-reporter (Attagene), mRNA transcription readout; actives raise or lower the signal. In a few lines: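 Read-out: fluorescent RT-PCR products resolved by capillary electrophoresis, reporting endogenous transcription factor activity via ISRE-driven reporter mRNA in transfected HepG2 cells dosed for 24 h; gain or loss fitted relative to DMSO.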

A short description of assay [4]: ATG_M_06_CIS: Attagene CIS-FACTORIAL HepG2 Assay for M06 Transcription Factor (Internal Marker) (AID 2282950). Conditions: HepG2 Attagene CIS-FACTORIAL M06 internal marker reporter; actives raise or lower the signal. In a few lines:
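Serves as a background control readout. Transfected HepG2 exposed to compounds for 24 h, then reporter transcripts quantified by fluorescent RT-PCR and capillary electrophoresis. Both directions fitted against DMSO baseline.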

Assay [5] has as its target Hypoxia-inducible factor 1-alpha (Homo sapiens) (UniProt Q16665). Briefly: ATG_HIF1a_CIS: Attagene CIS-FACTORIAL HepG2 Assay for human Hypoxia Inducible Factor 1 (HIF1A) (AID 2282951). Conditions: HepG2 Attagene cis-factorial HIF1a reporter transcription; actives raise or lower the signal. In a few lines: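 Endogenous-TF cis reporter readout, human HepG2 cells, 24 h incubation; mRNA detected via RT-PCR and capillary electrophoresis fluorescence; DMSO-normalised bidirectional fitting.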

Assay [6] addresses Hepatocyte nuclear factor 6 (Homo sapiens) (UniProt Q9UBC0). Briefly: ATG_HNF6_CIS: Attagene CIS-FACTORIAL HepG2 Assay for human Hepatocyte Nuclear Factor 6 (HNF6) (AID 2282952). Conditions: HepG2 Attagene cis-factorial HNF6 reporter transcription; actives raise or lower the signal. In outline: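 Endogenous factor activity read in transiently transfected HepG2 via promoter-regulated reporter transcripts. RNA harvested 24 h post-dosing, reverse-transcribed, PCR-amplified, FAM-labelled, HpaI-digested and resolved by capillary electrophoresis; fitted in both directions against DMSO.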

Assay [7] deals with Heat shock factor protein 1 (Homo sapiens) (UniProt Q00613). The assay can be described thus: ATG_HSE_CIS: Attagene CIS-FACTORIAL HepG2 Assay for human Heat Shock Transcription Factor 1 (HSE) (AID 2282953). As to conditions: HepG2 HSE cis-reporter, Attagene RNA transcription; actives raise or lower the signal. In outline: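 Endogenous transcription factor activity in transiently transfected HepG2, read as reporter mRNA by RT-PCR with fluorescent capillary electrophoresis after 24 h. Gain or loss of signal fitted versus DMSO baseline.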

Assay [8] in a line: ATG_MRE_CIS: Attagene CIS-FACTORIAL HepG2 Assay for human Metal Responsive Element (MRE) (AID 2282954). Conditions: HepG2 MRE cis-reporter transcription, Attagene multiplex; actives raise or lower the signal. In a few lines: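 Readout: capillary electrophoresis of 6-FAM-labelled, HpaI-digested RT-PCR reporter products. System: HepG2 cells carrying transient multiplexed cis reporters, dosed 24 h. Analysis: bidirectional fit, DMSO baseline.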

Assay [9] is described as follows: ATG_PBREM_CIS: Attagene CIS-FACTORIAL HepG2 Assay for human Phenobarbital-responsive Enhancer Module (PBREM) (AID 2282955). Conditions: HepG2 PBREM cis-reporter, Attagene multiplexed transcription; actives raise or lower the signal. In a few lines:
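Readout: reporter mRNA, fluorescent RT-PCR fragments separated by capillary electrophoresis. System: HepG2 transiently transfected with cis-regulated reporter units. Exposure: 24 h. Analysis: bidirectional, DMSO baseline.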

The nature of assay [10]: ATG_PXRE_CIS: Attagene CIS-FACTORIAL HepG2 Assay for human Pregnane X Receptor Element (PXRE) (AID 2282957). As to conditions: HepG2 Attagene CIS-FACTORIAL PXRE reporter, mRNA; actives raise or lower the signal. In outline:
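Reporter transcripts under endogenous PXR-responsive cis-regulation quantified from total RNA of transfected HepG2 cells 24 h post-dosing, via RT-PCR with fluorescent primer extension and capillary electrophoresis. Gain or loss of signal fitted against DMSO baseline.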

Assay [11] can be described thus: ATG_PPRE_CIS: Attagene CIS-FACTORIAL HepG2 Assay for human Peroxisome Proliferator-activated Response Element (PPRE) (AID 2282958). As to conditions: HepG2 PPRE cis-element reporter, Attagene transcription factor profiling; actives raise or lower the signal. In a few lines:
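After human HepG2 hepatoma cells were transiently transfected with cis-promoter reporter constructs, they were exposed to test chemicals for 24 hours. Reporter RNA was then reverse-transcribed, PCR-amplified, FAM-labeled, HpaI-digested and quantified by capillary electrophoresis.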

Assay [12] in a line: ATG_RORE_CIS: Attagene CIS-FACTORIAL HepG2 Assay for human RAR-related Orphan Receptor Element (RORE) (AID 2282959). As to conditions: HepG2 Attagene cis-factorial RORE reporter, mRNA; actives raise or lower the signal. In a few lines:
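Measured here: transcript induction of a cis-regulated reporter in HepG2 cells transiently transfected via FuGene 6. After 24 h, RNA was processed by RT-PCR and fluorescent capillary electrophoresis; DMSO defined baseline activity.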

Assay [13] in a line: ATG_Sox_CIS: Attagene CIS-FACTORIAL HepG2 Assay for human SRY-box transcription factor (SOX) (AID 2282960). Conditions: HepG2 Attagene cis-factorial SOX reporter, mRNA; actives raise or lower the signal. In outline:
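Using transiently transfected HepG2 cells, reporter transcription driven by cis elements was assessed 24 h after dosing. Signal was fluorescence of capillary-separated RT-PCR products, with DMSO defining baseline activity.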

Assay [14] has as its target Transcription factor Sp1 (Homo sapiens) (UniProt P08047). Briefly: ATG_Sp1_CIS: Attagene CIS-FACTORIAL HepG2 Assay for human Specificity Protein 1 (Sp1) (AID 2282961). As to conditions: HepG2 Sp1 cis-reporter transcription, actives raise or lower the signal. In a few lines: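 After transient transfection of HepG2 cells with cis-promoter reporter units and 24 h chemical treatment, reporter transcripts were quantified by RT-PCR and capillary electrophoresis fluorescence. Gain- and loss-of-signal fitted against DMSO.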

In assay [15] the target is Signal transducer and activator of transcription 3 (Homo sapiens) (UniProt P40763). Briefly: ATG_STAT3_CIS: Attagene CIS-FACTORIAL HepG2 Assay for human Signal Transducer and Activator of Transcription 3 (STAT3) (AID 2282963). As to conditions: HepG2, Attagene cis-factorial STAT3 reporter transcription; actives raise or lower the signal. In outline:
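Uses human liver HepG2 transiently carrying cis-regulated reporter transcription units. Following 24 h dosing, reporter mRNA induction was detected by RT-PCR and capillary electrophoresis, analysed bidirectionally versus DMSO.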

Assay [16] is described as follows: ATG_TA_CIS: Attagene CIS-FACTORIAL HepG2 Assay for human TA Basal Promoter (AID 2282964). As to conditions: HepG2 Attagene CIS-factorial TA basal promoter reporter; actives raise or lower the signal. In outline: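 Background-control readout: TA basal promoter reporter mRNA, fitted in both directions relative to DMSO. Measured by RT-PCR and capillary electrophoresis 24 hours after treating HepG2 human liver cells transiently carrying multiplexed cis-regulated reporter constructs.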

Assay [17] in a line: ATG_M_32_CIS: Attagene CIS-FACTORIAL HepG2 Assay for M32 Transcription Factor (Internal Marker) (AID 2282949).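 Further: background control marker of the multiplexed CIS panel rather than a real target.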 Conditions: HepG2 Attagene cis-factorial M32 reporter, mRNA; actives raise or lower the signal. In a few lines: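 Using DMSO as baseline, bidirectional curve fits were applied to reporter mRNA signals. These came from transiently transfected HepG2 cells exposed for 24 h, with RNA analysed by RT-PCR, FAM primer extension, HpaI digestion and CE.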

Assay [18] has as its target Paired box protein Pax-6 (Homo sapiens) (UniProt P26367). The assay can be described thus: ATG_Pax6_CIS: Attagene CIS-FACTORIAL HepG2 Assay for human Paired Box 6 (PAX6) (AID 2282956). As to conditions: HepG2 CIS-FACTORIAL PAX6 reporter transcription, RNA readout; actives raise or lower the signal. In a few lines:
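Readout: reporter transcript fluorescence after RT-PCR and capillary electrophoresis. Cells: HepG2, transiently transfected with cis-regulated MRTUs. Exposure 24 h. Gain or loss of signal fitted bidirectionally relative to DMSO.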

Assay [19] is described as follows: ATG_SREBP_CIS: Attagene CIS-FACTORIAL HepG2 Assay for human Sterol Regulatory Element Binding (SREBP) (AID 2282962). As to conditions: HepG2 Attagene cis-factorial SREBP reporter, mRNA; actives raise or lower the signal. In outline: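 Readout: fluorescent reporter-transcript peaks resolved by capillary electrophoresis after RT-PCR. Cells were human HepG2 carrying transfected cis-promoter reporter constructs, dosed for 24 h. Gain or loss of signal was fitted against DMSO controls.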

Molecules are shown by their SMILES. The source made the active and inactive calls. How the source made its calls: active means hit-call score of the fitted dose curve at least 0.9, where 1 is the maximum; inactive means score below 0.9.

Chain of Hepatocyte nuclear factor 6 (Homo sapiens) (Q9UBC0 whole entry, looked up): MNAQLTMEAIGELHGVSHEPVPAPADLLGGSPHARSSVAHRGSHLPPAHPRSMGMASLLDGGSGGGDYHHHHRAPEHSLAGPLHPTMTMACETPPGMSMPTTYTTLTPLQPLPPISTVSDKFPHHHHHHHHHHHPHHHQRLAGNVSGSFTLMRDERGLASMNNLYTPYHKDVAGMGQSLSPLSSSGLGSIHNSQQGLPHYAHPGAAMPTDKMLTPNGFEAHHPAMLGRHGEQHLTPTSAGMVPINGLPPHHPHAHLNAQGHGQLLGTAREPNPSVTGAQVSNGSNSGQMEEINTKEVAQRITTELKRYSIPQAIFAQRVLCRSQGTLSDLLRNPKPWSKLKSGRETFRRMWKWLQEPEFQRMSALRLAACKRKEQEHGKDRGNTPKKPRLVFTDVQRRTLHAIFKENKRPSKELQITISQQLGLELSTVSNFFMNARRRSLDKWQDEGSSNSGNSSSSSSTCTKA
Chain of Heat shock factor protein 1 (Homo sapiens) (Q00613 whole entry, looked up): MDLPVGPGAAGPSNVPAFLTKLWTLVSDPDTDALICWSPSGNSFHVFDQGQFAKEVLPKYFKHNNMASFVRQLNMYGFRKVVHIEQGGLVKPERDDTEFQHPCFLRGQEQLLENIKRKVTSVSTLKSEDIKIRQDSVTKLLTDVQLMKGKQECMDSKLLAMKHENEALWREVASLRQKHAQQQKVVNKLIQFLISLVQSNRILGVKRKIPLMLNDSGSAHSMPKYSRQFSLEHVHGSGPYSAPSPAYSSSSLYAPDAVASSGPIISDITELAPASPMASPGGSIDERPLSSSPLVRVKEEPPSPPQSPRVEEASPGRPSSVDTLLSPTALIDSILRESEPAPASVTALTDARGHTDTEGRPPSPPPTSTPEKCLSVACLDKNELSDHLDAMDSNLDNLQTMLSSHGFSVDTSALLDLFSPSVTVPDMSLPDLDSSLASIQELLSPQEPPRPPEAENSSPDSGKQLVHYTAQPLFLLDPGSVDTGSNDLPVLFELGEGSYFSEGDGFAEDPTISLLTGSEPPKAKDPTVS
Chain of Hypoxia-inducible factor 1-alpha (Homo sapiens) (Q16665 whole entry, looked up): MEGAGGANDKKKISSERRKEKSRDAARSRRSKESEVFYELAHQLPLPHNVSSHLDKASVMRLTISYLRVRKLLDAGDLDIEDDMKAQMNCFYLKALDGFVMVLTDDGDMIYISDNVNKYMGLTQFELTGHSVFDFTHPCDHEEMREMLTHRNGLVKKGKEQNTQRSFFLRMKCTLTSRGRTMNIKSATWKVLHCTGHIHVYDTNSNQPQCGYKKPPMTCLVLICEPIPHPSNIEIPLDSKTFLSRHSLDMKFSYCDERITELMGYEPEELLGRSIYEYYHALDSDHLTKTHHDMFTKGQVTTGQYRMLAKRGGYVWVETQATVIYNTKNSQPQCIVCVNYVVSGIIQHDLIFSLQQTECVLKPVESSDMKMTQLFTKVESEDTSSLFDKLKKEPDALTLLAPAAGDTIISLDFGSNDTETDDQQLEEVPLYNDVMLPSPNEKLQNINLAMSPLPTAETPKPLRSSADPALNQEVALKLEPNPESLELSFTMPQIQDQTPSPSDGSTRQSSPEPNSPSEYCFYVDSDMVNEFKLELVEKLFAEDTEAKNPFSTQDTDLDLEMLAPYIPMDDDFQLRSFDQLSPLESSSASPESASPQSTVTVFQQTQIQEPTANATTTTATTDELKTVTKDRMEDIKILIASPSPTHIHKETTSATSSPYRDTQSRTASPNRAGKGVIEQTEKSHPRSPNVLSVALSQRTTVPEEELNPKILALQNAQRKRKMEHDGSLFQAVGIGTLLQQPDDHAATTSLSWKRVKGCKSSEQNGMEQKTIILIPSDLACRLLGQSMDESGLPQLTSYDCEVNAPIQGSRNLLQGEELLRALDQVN
Chain of Paired box protein Pax-6 (Homo sapiens) (P26367 whole entry, looked up): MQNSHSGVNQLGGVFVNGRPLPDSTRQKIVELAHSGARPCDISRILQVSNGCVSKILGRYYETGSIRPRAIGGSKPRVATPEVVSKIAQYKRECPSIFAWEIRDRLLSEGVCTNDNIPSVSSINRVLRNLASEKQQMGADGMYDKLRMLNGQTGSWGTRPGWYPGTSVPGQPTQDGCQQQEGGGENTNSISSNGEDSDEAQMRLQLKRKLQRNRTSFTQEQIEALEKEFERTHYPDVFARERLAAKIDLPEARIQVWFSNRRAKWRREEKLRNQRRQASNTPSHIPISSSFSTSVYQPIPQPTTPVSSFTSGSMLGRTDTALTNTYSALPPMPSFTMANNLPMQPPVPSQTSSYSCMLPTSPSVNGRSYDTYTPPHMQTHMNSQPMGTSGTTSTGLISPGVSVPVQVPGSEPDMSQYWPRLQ
Chain of Transcription factor Sp1 (Homo sapiens) (P08047 whole entry, looked up): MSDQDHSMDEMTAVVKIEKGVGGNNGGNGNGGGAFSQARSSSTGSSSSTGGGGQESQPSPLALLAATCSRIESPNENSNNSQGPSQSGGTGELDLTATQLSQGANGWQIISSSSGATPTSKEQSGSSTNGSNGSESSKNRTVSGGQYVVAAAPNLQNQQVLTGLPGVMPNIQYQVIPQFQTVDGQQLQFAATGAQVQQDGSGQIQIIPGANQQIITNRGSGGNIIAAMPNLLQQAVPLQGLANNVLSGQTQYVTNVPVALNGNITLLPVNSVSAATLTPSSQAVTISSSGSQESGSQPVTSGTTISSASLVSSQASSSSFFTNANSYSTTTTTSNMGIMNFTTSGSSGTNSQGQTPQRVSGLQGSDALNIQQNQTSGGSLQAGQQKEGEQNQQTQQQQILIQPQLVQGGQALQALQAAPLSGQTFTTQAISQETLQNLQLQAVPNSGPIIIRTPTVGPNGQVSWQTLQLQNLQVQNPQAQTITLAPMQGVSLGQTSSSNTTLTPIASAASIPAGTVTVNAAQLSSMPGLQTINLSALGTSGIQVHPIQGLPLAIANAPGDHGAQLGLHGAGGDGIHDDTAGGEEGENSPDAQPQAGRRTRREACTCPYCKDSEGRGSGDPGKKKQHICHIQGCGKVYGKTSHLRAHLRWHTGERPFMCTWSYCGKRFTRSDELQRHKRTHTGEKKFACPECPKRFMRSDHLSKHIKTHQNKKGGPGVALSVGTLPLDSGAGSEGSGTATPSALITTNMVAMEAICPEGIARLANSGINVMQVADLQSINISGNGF
Chain of Signal transducer and activator of transcription 3 (Homo sapiens) (P40763 whole entry, looked up): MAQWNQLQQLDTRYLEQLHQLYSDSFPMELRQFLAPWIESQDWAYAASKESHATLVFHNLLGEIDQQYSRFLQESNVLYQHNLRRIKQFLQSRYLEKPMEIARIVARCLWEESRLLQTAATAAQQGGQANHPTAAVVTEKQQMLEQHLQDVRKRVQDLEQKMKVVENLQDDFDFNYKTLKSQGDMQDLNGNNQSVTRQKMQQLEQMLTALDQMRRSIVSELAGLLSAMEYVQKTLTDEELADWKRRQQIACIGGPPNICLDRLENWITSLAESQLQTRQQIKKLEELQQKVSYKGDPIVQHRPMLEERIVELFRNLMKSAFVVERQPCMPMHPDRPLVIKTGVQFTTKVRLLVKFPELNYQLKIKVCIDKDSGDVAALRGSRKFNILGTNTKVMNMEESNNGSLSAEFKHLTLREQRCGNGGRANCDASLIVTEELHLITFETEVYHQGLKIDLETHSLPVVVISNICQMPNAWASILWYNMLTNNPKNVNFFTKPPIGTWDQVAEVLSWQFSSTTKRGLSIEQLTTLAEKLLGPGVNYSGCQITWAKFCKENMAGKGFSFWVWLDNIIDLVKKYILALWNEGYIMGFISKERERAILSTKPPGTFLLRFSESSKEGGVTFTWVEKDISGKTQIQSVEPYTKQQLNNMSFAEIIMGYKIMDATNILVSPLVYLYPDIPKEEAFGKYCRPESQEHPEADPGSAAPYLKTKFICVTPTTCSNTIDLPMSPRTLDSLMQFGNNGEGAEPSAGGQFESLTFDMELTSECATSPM

Take `CC(C)(O)Cc1ccccc1`: the call in assay [1], in [2], in assay [3], in assay [4], in assay [5] and in [6] was inactive. Also, the molecule was classed as inactive in [7], in assay [8], in [9], in assay [10], in assay [11] and in assay [12]. Further, the result in assay [13], in assay [14], in assay [15] and in assay [16] was inactive.

As a reminder, the AC50 is the concentration at which the activity in the assay is half-maximal. With `CC(C)COC(=O)CC(C(=O)OCC(C)C)S(=O)(=O)O` (stereo unspecified), the result in [1], in assay [2], in assay [3], in assay [17], in [5] and in [6] was inactive. Also, the molecule was classed as inactive in assay [7], in [8], in assay [9], in assay [18], in assay [11] and in assay [12]. Moreover, the outcome in [13], in assay [14], in assay [19], in assay [15] and in assay [16] was inactive. For the same molecule, the AC50 in assay [10] was 29.5 µM (active).

On to `CC(=O)OC1CCCCC1C(C)(C)C` (stereo unspecified), for which the molecule was called inactive in assay [1], in [2], in [3], in [17], in assay [5] and in [6]. Also, the outcome in assay [7], in assay [8], in [9], in assay [18], in [10] and in assay [12] was inactive. The result in assay [13], in assay [14], in assay [19], in [15] and in [16] was inactive.

With `CCCCC1CCC(=O)O1` (stereo unspecified), the result in [1], in assay [2], in [3], in [17], in assay [4] and in assay [6] was inactive. Also, the molecule was classed as inactive in assay [8], in assay [9], in assay [13], in [14], in [19] and in assay [15]. For the same molecule, the call in assay [16] was inactive. Moreover, in [10], the AC50 is 22.4 µM (active).

Take `O=C1c2ccccc2C(=O)c2cc(S(=O)(=O)O)ccc21`: the molecule was classed as inactive in assay [1], in assay [2], in assay [3], in [17], in assay [6] and in [8]. In addition, the outcome in assay [9], in assay [18], in assay [10], in [12], in assay [13] and in assay [14] was inactive. Besides, the outcome in assay [19], in assay [15] and in assay [16] was inactive.

On to `CCOC(=O)CC(=O)c1ccccc1`, for which the result in assay [1], in [2], in [3], in assay [17], in assay [4] and in assay [6] was inactive. Besides, the result in assay [8], in assay [9], in assay [18], in assay [11], in [12] and in assay [13] was inactive. Besides, the outcome in [14], in assay [15] and in assay [16] was inactive. Also, in [10], the half-maximal activity concentration (AC50) is 10.4 µM (active).

The values above are taken from PubChem BioAssay (EPA / NIEHS).
